HCV inhibitor – HCV inhibition; AID 651820; Huh7.5.1 HCVcc-Cre infection, luciferase reporter, 44 h; Potency, µM (doses to about 41.8 µM), without a hit: top-dose activity change, negative = inhibition, most hits filed as inhibitors; 340,000 tested, 3.4% active
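Cells seeded at 1,000/well and cultured 4 h, then compounds added followed by HCVcc-Cre virus (~0.5 moi). After 44 h further culture, luciferase substrate was added, plates held 15 min at room temperature, and luminescence read for 15 sec.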
AMA1-RON2 inh – inhibitors of Plasmodium falciparum AMA1-RON2 interaction | AlphaScreen AMA1-biotinylated RON2 peptide binding | Potency, µM (series often up to 58.2 µM), without a hit: at the top dose activity change, negative = inhibition, usual class: inhibitors | 360,000 tested, 0.2% active | AID 720542;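 further: 0% = vehicle wells and -100% = peptide control; nearly all actives have a fitted effect of over 45% in size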
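AMA1 (3D7) with his tag at 25 nM final met compounds first, then biotinylated RON2 peptide at 25 nM; detection used donor plus acceptor beads, 10 µg/mL apiece, read by AlphaScreen after 30 min at room temperature.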
AmpC no deterg – inhibitors of E. coli AmpC beta-lactamase without detergent; AID 485341; P00811; Potency, µM (doses to about 57.1 µM), inactives show at the highest dose activity change, negative = inhibition, actives largely listed as inhibitors; 330,000 tested, 0.52% active; AmpC nitrocefin hydrolysis, absorbance 480 nm, 0.0001% Triton;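 further: plate controls were no compound for no effect and no enzyme for full effect; nearly all actives have a fitted effect of over 20% in size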
Target sequence (P00811 whole entry, looked up): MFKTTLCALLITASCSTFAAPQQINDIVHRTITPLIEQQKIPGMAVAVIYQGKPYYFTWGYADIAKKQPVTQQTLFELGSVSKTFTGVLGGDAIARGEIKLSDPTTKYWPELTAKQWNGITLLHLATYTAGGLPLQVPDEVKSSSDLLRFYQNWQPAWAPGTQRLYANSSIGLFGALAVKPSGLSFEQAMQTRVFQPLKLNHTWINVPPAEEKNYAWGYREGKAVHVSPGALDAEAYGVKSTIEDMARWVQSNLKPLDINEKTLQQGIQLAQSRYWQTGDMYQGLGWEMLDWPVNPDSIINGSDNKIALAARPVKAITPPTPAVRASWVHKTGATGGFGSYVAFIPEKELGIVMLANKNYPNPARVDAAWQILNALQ
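20 mM phosphate pH 7.0 + 0.01% (detergent screen) or 0.0001% Triton X-100; 5.3 nM AmpC reagent; cpd preinc 15 min RT; nitrocefin (800 uM stock) to start; A480 q20 s × 4 min; Activity was normalised to no-enzyme and no-compound control wells.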
AmpC inh detg – AmpC beta-lactamase inhibition with detergent present. 370,000 tested, 0.041% active. AmpC hydrolysis of nitrocefin, absorbance 480 nm, 0.01% Triton. P00811. Potency, µM (doses to about 114 µM), for inactives: at the highest dose activity change, negative = inhibition, most hits filed as inhibitors. AID 485294;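 further: 0% = no-compound wells and -100% = no-enzyme wells; nearly all actives have a fitted effect of over 25% in size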
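AmpC (5.3 nM in the dispensed reagent) in 20 mM phosphate pH 7.0 with 0.01% (detergent screen) or 0.0001% Triton X-100 was preincubated with compounds for 15 min at room temperature. Nitrocefin was then added from an 800 uM solution, and hydrolysis was followed at 480 nm.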
Pf growth 96h – inhibits malaria parasite growth, 96 h | P. falciparum luciferase reporter growth, 96 h | Potency, µM (doses to about 28.7 µM), for inactives: at the highest dose activity change, negative = inhibition, usual class: inhibitors | 320,000 tested, 6.9% active
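Luminescence readout: decreased luciferase signal marks inhibited growth of reporter-expressing P. falciparum in infected red cells (2% hematocrit, 0.05% parasitemia final), exposed to compound two generations (96 h, 37 C, 5% CO2).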
Pf growth 48h – inhibits P. falciparum growth in the first generation, 48 h | P. falciparum luciferase growth in erythrocytes, 48 h | Potency, µM (series often up to 28.7 µM), inactives show top-dose activity change, negative = inhibition, usual class: inhibitors | 310,000 tested, 5.9% active
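Compounds are pin-transferred into medium, infected erythrocytes (2% hematocrit, 0.1% parasitemia final) are added, and plates sit one parasite generation at 37 C in 5% CO2. Detection reagent is then added and luminescence measured.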
Active calls of the source: *; ? = inconclusive; . = not tested or not shown; [ ] = remark or other dose. In the library only some 11% were active in any assay of this set; here they are far more common. The call rests on the fitted dose curve; in most records, active means well fitted curve in the direction sought with a large enough effect; inconclusive means small, poorly fitted or top-dose-only effect, or another doubt; inactive means no such curve, though single readings can be large; an effect the other way counts as inactive or inconclusive. Unless noted, on the % scale 0 is the no-effect control and ±100 the full control effect; potency means the concentration at half of the fitted maximal effect.

SMILES	HCV inhibitor	AMA1-RON2 inh	AmpC no deterg	AmpC inh detg	Pf growth 96h	Pf growth 48h
COc1cccc(NC(=O)CCc2nc3c(C)nn(-c4ccc(C)cc4)c3n(C)c2=O)c1	.	.	.	-3%	.	.
Cc1ccc(NC(=O)c2cc(C(C)(C)C)nn2Cc2ccccc2)cc1	?	7%	2%	-3%	9.3µM*	8.3µM*
COC(=O)c1ccc(NC(=O)CN2CCN(S(=O)(=O)c3ccc(Br)cc3)CC2)cc1	?	-4%	18%	-7%	9.3µM*	-3%
O=C(CCC(=O)N1CCOc2ccc(Cl)cc21)NCc1ccccc1	-15%	-4%	7%	?	12µM*	-14%
Cc1c(OC(C)C(=O)NCc2ccccn2)ccc2c3c(c(=O)oc12)CCCC3 (stereo not drawn)	?	13%	188%	-2%	1.7µM*	?
CC(CNC(=O)CCC(=O)N1CCOc2ccc(Cl)cc21)c1ccccc1 (stereo not drawn)	-5%	-8%	120%	?	13µM*	?
COc1cccc(NC(=O)Nc2cc(C(=O)O)ccc2N2CC3CC(C2)c2cccc(=O)n2C3)c1 (stereo not drawn)	14%	-9%	-27%	8%	1.5µM*	-7%
COc1cccc(NC(=O)CN(CCc2ccccc2)S(=O)(=O)c2ccc(Cl)cc2)c1	.	.	.	-3%	.	.
CCOC(=O)C(Cc1ccccc1)C(=O)NCc1ccccc1 (stereo not drawn)	12%	0%	-19%	8%	3.3µM*	21%
Cc1ccc(S(=O)(=O)Nc2ccccc2-c2ccccc2NS(=O)(=O)c2ccc(C)cc2)cc1	6%	-9%	-4%	5%	40%	?
Nc1nc(NCC2CCCO2)nc(Nc2ccc(F)cc2)c1[N+](=O)[O-] (stereo not drawn)	-2%	-6%	-8%	1%	5.9µM*	?
COc1cc(CNC2CCCC2)cc(Cl)c1OCc1ccccc1F	10µM*	0%	24%	-3%	?	.
CCC(=O)N1c2ccccc2CC1C(=O)NCCc1ccccc1Cl (stereo not drawn)	.	.	.	7%	.	.
O=C(NCCc1cccs1)C12CN(Cc3ccccc3)CC1C(c1cccc([N+](=O)[O-])c1)=NO2 (stereo not drawn)	?	-23%	1%	-2%	?	8.3µM*
COc1ccc(Cc2noc(CN(C)CCN3CCc4ccccc4C3)n2)cc1OC	-15%	13%	72%	-5%	7.4µM*	-70%
Cc1ccc[n+](CC(=O)c2ccccc2)c1	.	.	-13%	-3%	-10%	18%
CCOc1ncnc2c1[nH]c1ccccc12	10µM*	-8%	-17%	0%	-6%	92%
Cc1c(Cl)cccc1NC(=O)Cn1nc(C)c2sc3ccccc3c2c1=O	.	.	.	4%	.	.
O=C(O)CN1CCN(Cc2ccc(F)cc2Cl)C1=O	15%	5%	-11%	-3%	8.3µM*	?
CCN(C(=O)CSc1nc(-c2ccc(C(C)C)cc2)no1)c1ccccc1	.	.	.	-3%	.	.
CCOC(=O)c1c(S(=O)(=O)N2CCCC(C(=O)NCc3ccc(Cl)cc3)C2)c(C)n(C)c1C (stereo not drawn)	.	.	.	-6%	.	.
Cc1ccc(C(C(=O)NC2CCCCC2)N(Cc2ccco2)C(=O)C2COc3ccccc3O2)o1 (stereo not drawn)	0%	-8%	1%	-9%	.	7.4µM*
CCCCNC(=O)CNC(=O)c1cccs1	14%	-3%	-6%	-3%	34%	29%
COc1ccc(C(=O)N2CCN(c3nc4cc(C)ccc4cc3C#N)CC2)c(OC)c1	?	-8%	149%	-1%	-3%	2.1µM*
CCN1CCN(c2ccc(S(=O)(=O)N3CCCCC3)cc2NC(=O)c2cccc(C)c2)CC1	-27%	0%	171%	-14%	?	12µM*
SMILES	HCV inhibitor	AMA1-RON2 inh	AmpC no deterg	AmpC inh detg	Pf growth 96h	Pf growth 48h
Cc1ccccc1C(=O)Nc1ccccc1NC(=O)c1ccccc1Br	6%	-7%	-28%	-4%	-7%	?
CC(C)CC(=O)NC(NC(=S)Nc1ccccc1)C(Cl)(Cl)Cl (stereo not drawn)	0%	16%	-45%	-7%	3%	13µM*
COc1ccc(NC(=O)c2cc(S(=O)(=O)N3CCCCCC3)cn2C)cc1Cl	.	.	.	10%	.	.
COc1cc(NC(=O)c2ccccc2Cl)c(OC)cc1NC(=O)CN1CCCCC1	1%	9%	-2%	-1%	1.9µM*	51%
CCOCN(C(=O)Cn1cnc2ccccc21)c1c(C)cccc1CC	7%	-10%	98%	9%	0%	?
COc1ccc(NC(=O)c2ccc3ccccc3c2)cc1	1%	-2%	-4%	-14%	?	287%
CC(=O)Nc1ccc(S(=O)(=O)N2Cc3cnnn3-c3ccccc3C2C#N)cc1 (stereo not drawn)	0.32µM*	-3%	.	.	.	.
O=C(NCCc1ccccc1)c1nn(-c2ccc(F)cc2)nc1CO	.	.	.	21%	.	.
CC1CCCCN1C(=O)CSc1nc2cc3c(cc2c(=O)n1Cc1ccc2c(c1)OCO2)OCO3 (stereo not drawn)	?	-7%	-24%	-7%	4.1µM*	?
C/C(=N\Nc1nncc2ccccc12)c1ccc(O)cc1	7.1µM*	19%	4%	-10%	232%	167%
Cc1ccc(S(=O)(=O)N2CC(C(=O)O)Oc3ccccc32)cc1 (stereo not drawn)	16%	-1%	-16%	-10%	-11%	.
CC[C@H](c1ccc(O)cc1)[C@@H](CC)c1ccc(O)cc1	.	.	.	.	-1%[12.8 µM]	-7%[12.8 µM]
N#CC1=C(N)N(c2ccc(Cl)cc2)C2=C(C(=O)CCC2)C1c1cc(CN2CCOCC2)cs1 (stereo not drawn)	.	.	.	2%	.	.
NC1=NC2(CCCC2)N=C(Nc2ccccc2)N1	-7%	2%	-21%	3%	1.5µM*	?
O=C(Cc1ccc(-c2ccccc2)cc1)NCCS(=O)(=O)N1CCN(c2ccc(F)cc2)CC1	.	.	.	-3%	.	.
CC12COC3(C(=O)NCCc4ccccc4)CC1CCC32C (stereo not drawn)	-13%	18%	-10%	-11%	0.0029µM*	17%
Cc1cccc(OCCNC(=O)c2cc(C3CC3)nc3c2cnn3C(C)C)c1	.	-3%	.	.	.	.
